# Results taken from PubChem BioAssay AID1981 (Southern Research Specialized Biocontainment Screening …, 2009).
# Hit rate of the full screen: of about 2,200 compounds, about 480 (22%) were called active. The rule behind the calls is not given here. A selection follows. Results with a measured potency or affinity are listed apart.
# Assay: S. Typhimurium GFP fluorescence modified counterscreen for PhoP regulon inhibitor project dose response (AID 1981)
# Conditions: 4 h; series mostly up to 150 µM
row,SMILES,outcome
1,CCOC(=O)C1=NNC2(c3ccc(Cl)cc3)C(=O)N(c3cc(C)cc(C)c3)C(=O)C12 (centres undefined),inactive
2,CCn1nc(C(=O)OC(C(=O)c2c[nH]c3ccccc23)c2ccccc2)c2ccccc2c1=O (centres undefined),inactive
3,COc1cccc(/C=N/NC(=O)c2ccc(-c3ccccc3)cc2)c1O,inactive
4,Cc1ccc(/C=N/NC(=O)Cn2cnc3ccccc32)o1,inactive
5,c1ccc2c(N3CCCCCC3)nc(-c3ccncc3)nc2c1,inactive
6,Brc1ccc(OCCn2ccnc2)cc1,inactive
7,Oc1ccccc1-c1nc(/C=C/c2ccccc2)nn1-c1ccccc1,inactive
8,Cc1cc(C)c(NC(=S)NC(=O)c2ccc(-c3ccccc3)cc2)c(C)c1,inactive
9,CC(C)OC(=O)c1ccc(NC(=O)c2ccccc2)cc1,inactive
10,O=C(Cc1cccs1)N(c1ccccc1)C1C=CS(=O)(=O)C1 (centres undefined),inactive
11,Oc1[nH]c(=S)sc1/C=C1\C(c2ccccc2)=Nc2ccccc21,inactive
12,Oc1ccc(Br)cc1-c1ccn[nH]1,inactive
13,O=C(CSc1nc2ccccc2[nH]1)Nc1ccc(F)c(F)c1,inactive
14,Cc1ccc(O)c(-c2cc(-c3ccccc3C)[nH]n2)c1,inactive
15,Clc1c(OCCCn2ccnc2)ccc2ccccc12,inactive
16,Cc1ccc(C)n1-c1cc([N+](=O)[O-])ccc1-n1ccnc1,inactive
17,CN(CCO)Cc1csc2ccc(Br)cc12,inactive
18,O=C(Nc1cccc2ccccc12)OC1C=CS(=O)(=O)C1 (centres undefined),inactive
19,CN(C)C=NC(=O)c1[nH]c2ccc(Cl)cc2c1-c1ccccc1,inactive
20,Cn1cnnc1SCC(=O)Nc1cccc(C(=O)O)c1,inactive
21,Cc1nnc(SC(C)C(=O)Nc2ccc(S(=O)(=O)N3CCCCCC3)cc2)s1 (centres undefined),inactive
22,CCOC(=O)N1CCN(C(=O)c2cn(CC(C)C)c(=O)c3c2c2ccccc2n3C)CC1,inactive
23,CCOC(=O)c1cn(CC)c2cc(N3CCOCC3)c(F)cc2c1=O,inactive
24,N#CC1=C(S)N(c2ccccc2)C(c2ccc(-c3ccccc3Cl)o2)NC1=O (centres undefined),inactive
25,Cc1ccc(O)c(-c2cc(-c3cccc(F)c3)n[nH]2)c1,inactive

row,SMILES,outcome
1,Cc1ccc2nc(C)c(CN3CCN(c4ccc([N+](=O)[O-])cc4Cl)CC3)n2c1,inactive
2,O=S(=O)(Nc1ccc(Cc2ccncc2)cc1)c1ccc(Br)s1,inactive
3,Nc1ccc2oc3ccc(N)cc3c(=O)c2c1,inactive
4,Nc1ccc2oc(=O)c3ccccc3c2c1,inactive
5,COc1ccc(-n2ncc(S(=O)(=O)c3ccccc3)c2-c2ccc(Cl)cc2)cc1,inactive
6,COc1ccc2nc(SCC(=O)N(C)C3CCCCC3)c(C#N)cc2c1,inactive
7,CCCn1c(SCC(=O)NCCc2ccccc2)nnc1-c1cccnc1,inactive
8,Cc1ccc(-c2[nH]c(-c3ccc(Cl)cc3)nc2SCC(=O)NCC2CCCO2)cc1 (centres undefined),inactive
9,S=C(NN=C1C2CC3CC(C2)CC1C3)Nc1ccccc1,inactive
10,Cc1ccc(C(C(=O)NCc2ccco2)N(CCc2ccccc2)C(=O)Cn2nnc3ccccc32)o1 (centres undefined),inactive
11,O=C(Nc1cccc(-c2cn3cccnc3n2)c1)c1ccco1,inactive
12,Cn1c(NCc2ccccc2O)nc2ccccc21,inactive
13,N/C(=N\OC(=O)c1ccc(F)cc1)c1nonc1N,inactive
14,CNC(=O)c1ccc(-c2ccc(F)cc2)s1,inactive
15,COc1cc(/C=C2/SC(=S)N(CC(=O)Nc3cccnc3)C2=O)cc(OC)c1OC,inactive
16,CCCCCCC(=O)N(O)C1CC(=O)N(c2ccc(C)cc2)C1=O (centres undefined),inactive
17,C=CCNC(=S)NNC(=O)c1cccn(Cc2ccc(Cl)cc2)c1=O,inactive
18,Nc1cc(Br)c(N)c(Br)c1,inactive
19,CC(=O)NC1C(c2nc3ccccc3s2)=C(c2ccccc2)C(=O)N1c1ccc(C)cc1 (centres undefined),inactive
20,CC1Cc2ccccc2N1C(=O)COC(=O)c1ccc(S(=O)(=O)N(C)C)cc1 (centres undefined),inactive
21,COC(=O)Cc1c(O)ccn(Cc2ccc(F)cc2)c1=O,inactive
22,CCc1c(C)c2cc(Cl)c(O)c(CN(C)C)c2oc1=O,inactive
23,CC1=CC(C)(C)n2c(O)c(C3=NC(=S)NC3=O)c3cc(OC(=O)c4cccc5ccccc45)cc1c32,inactive
24,Cn1c(=N)n(CC(=O)c2ccc(Br)s2)c2ccccc21,inactive
25,N=c1n(CC(=O)c2ccc([N+](=O)[O-])cc2)c2ccccc2n1Cc1ccccc1,inactive

row,SMILES,outcome
1,COc1cc(S(=O)(=O)N2CCCCC2)ccc1NC=O,inactive
2,NC1=Nc2ccccc2Oc2ccccc21,inactive
3,NC1=NC(=Nc2cccc(Cl)c2)c2ccccc21,inactive
4,c1ccc2c(C3=NNC(=NC4CCCCC4)SC3)c[nH]c2c1,inactive
5,CN(C)S(=O)(=O)Nc1ccc(C(=O)O)cc1,inactive
6,COc1cccc(OCC(O)CN2CCN(c3ccccn3)CC2)c1 (centres undefined),inactive
7,Cn1c(SCC(=O)NC(=O)c2cccc([N+](=O)[O-])c2)nnc1-c1ccc(F)cc1,inactive
8,O=C(Cn1cc[n+](CC(=O)c2ccccc2)c1)c1ccccc1,inactive
9,C/C(=N/Nc1nc(-c2ccccc2)cc(-c2ccc(F)cc2)n1)c1cccc(N)c1,inactive
10,c1ccc(-c2nnc(SCCC3OCCCO3)o2)cc1,inactive
11,CC1(C)CC2CC(C)(CN2C(=O)COC(=O)c2n[nH]c(=O)c3ccccc23)C1 (centres undefined),inactive
12,Fc1ccccc1COc1ccc(Br)cc1CNCc1ccncc1,inactive
13,O=[N+]([O-])c1ccccc1CNc1ccc(F)c(Cl)c1,inactive
14,c1ccc(COc2ccccc2CNCc2cccnc2)cc1,inactive
15,O=c1cc(CSc2nc(NCc3ccccc3)c3ccccc3n2)nc2ccc(Cl)cn12,inactive
16,N#CCCN(C(=O)CN1C(=O)NC2(CCCC2)C1=O)c1ccccc1F,inactive
17,O=C(CCNS(=O)(=O)c1cccc2nsnc12)Nc1ccc2c(c1)OCCO2,inactive
18,Cc1nc2c(=O)n(C)c(=O)n(C)c2nc1Cl,inactive
19,Cc1cc(C)nc(/N=C(\N)Nc2ccc(SC(F)F)cc2)n1,inactive
20,CC(=O)c1c(C)[nH]c(C(=O)CSc2nnc(-c3ccco3)n2Cc2ccccc2)c1C,inactive
21,CCn1cc(C(=O)O)c(=O)c2cc(Br)ccc21,inactive
22,Cc1ccc(S(=O)(=O)c2cn(Cc3ccc(F)cc3)c3cc4c(cc3c2=O)OCO4)cc1,inactive
23,O=C(Cn1nc(Cc2cccnc2)c2ccccc2c1=O)NCc1ccc2c(c1)OCO2,inactive
24,O=C(O)c1cc(NCc2ccc3c(c2)OCO3)ccc1N1CCOCC1,inactive
